The source of these data is the antibiotic and cytotoxicity screens of Wong et al. (2023).

In all, about 39,000 compounds went through this assay and about 3,300 (8.5%) were called active. This excerpt belongs to a sample that is enriched for actives.

In this test the test system is HepG2. Description: cytotoxicity call (relative viability < 0.9). Particulars: 10 µM.
Turning to `CC(C)N1C[C@H](C)[C@@H](CN(C)Cc2ccc(Cl)c(Cl)c2)Oc2c(cccc2-c2nnc(-c3ccncc3)o2)C1=O`, the cytotoxicity call is “inactive”.
With `COc1ccc(CN(C)C[C@H]2OCCCC[C@H](C)Oc3ccc(NC(=O)C4CCCCC4)cc3C(=O)N([C@@H](C)CO)C[C@H]2C)cc1` the entry was “inactive”.
With `C[C@@](N)(C(=O)O)c1ccc(-c2nn[nH]n2)cc1` the entry was “inactive”; with `C[C@@H]1CN([C@@H](C)CO)C(=O)c2cc(NC(=O)Nc3ccccc3)ccc2O[C@@H](C)CCCCO[C@@H]1CN(C)C(=O)Nc1cccc2ccccc12`, “inactive”.
On to `Cc1cc(C)cc(C(=O)N(C)[C@H](Cc2ccc(-c3ccccc3)cc2)C(=O)N[C@@H](Cc2c[nH]c3ccccc23)C(=O)O)c1`, for which the cytotoxicity call is “inactive”.
With `CC(C)NC(=O)N(C)C[C@H]1Oc2c(NS(=O)(=O)c3ccccc3)cccc2C(=O)N([C@H](C)CO)C[C@H]1C` the entry was “active”.
With `C[C@@H]1CN([C@@H](C)CO)C(=O)c2cc(NC(=O)Nc3ccc(C(F)(F)F)cc3)ccc2O[C@H]1CN(C)Cc1ccc(C(F)(F)F)cc1` the entry was “active”; with `Cc1noc(C)c1NC(=O)N(C)C[C@H]1OCCCC[C@H](C)Oc2ccc(NC(=O)NC3CCCCC3)cc2C(=O)N([C@@H](C)CO)C[C@@H]1C`, “inactive”; with `C[C@@H]1CCCCO[C@H](CN(C)Cc2ccc(C(F)(F)F)cc2)[C@H](C)CN([C@@H](C)CO)C(=O)c2cc(NC(=O)CCC(F)(F)F)ccc2O1`, “active”.
With `COCCOC(=O)N1C(=O)[C@@]2(c3cc(C#CC4=CCCCC4)ccc31)[C@H](c1ccc(OCCO)cc1)N1[C@H](c3ccccc3)[C@H](c3ccccc3)OC(=O)[C@H]1[C@@H]2C(=O)N1CCc2cc(OC)c(OC)cc2C1` the entry was “active”; with `COc1ccc(NC(=O)Nc2ccc3c(c2)C(=O)N([C@H](C)CO)C[C@H](C)[C@@H](CN(C)Cc2ccc(C(F)(F)F)cc2)OCCCC[C@@H](C)O3)cc1`, “inactive”; with `COc1ccc(S(=O)(=O)Nc2ccc3c(c2)C(=O)N([C@@H](C)CO)C[C@H](C)[C@@H](CN(C)Cc2ccc(C(F)(F)F)cc2)OCCCC[C@H](C)O3)cc1`, “inactive”.
For `COc1cccc(-c2ccc3c(c2)O[C@H](CN(C)C(=O)C2CCOCC2)[C@@H](C)CN([C@H](C)CO)S3(=O)=O)c1`, the cytotoxicity call was “inactive”.
With `Cc1noc(C)c1NC(=O)N(C)C[C@H]1Oc2ccc(NC(=O)NC(C)C)cc2CC(=O)N([C@@H](C)CO)C[C@H]1C` the entry was “inactive”.
